Screening data as filed in PubChem BioAssay.
C diff growth – blocks growth of Clostridium difficile; growth activity, negative = inhibition, % at 16 µg/mL (by protocol); 0.25% of 86,000 active; Clostridium difficile clinical isolate growth, OD600, 24 h; active compounds read low;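 active = mean growth activity at or below -80% and every replicate also at or below -80%; inconclusive = mean at or below -80% but some replicate above -80%; inactive = mean growth activity above -80%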;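 also: 0% = DMSO wells and -100% = levofloxacin 16 µg/mL wells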
Pf Dd2 inh – inhibitors of Plasmodium falciparum Dd2 growth; P. falciparum Dd2 growth, SYBR Green, 72 h; active compounds read low; activity change, % at 10 µM; 2.3% of 94,000 active; in the data active = activity change below about -80%; inconclusive = no clear call, values can overlap the other calls
Starred values were filed as active, the others as inactive; ? = inconclusive; · = no result shown. Shown are actives, neighbours in structure and some others; about 2.3% of the full set was active somewhere.

SMILES	C diff growth	Pf Dd2 inh
COCC#Cc1cnc2c(c1)C(=O)N([C@@H](C)CO)C[C@H](C)[C@H](CN(C)C(=O)C1CCC1)O2	4	21
C[C@H]1CN([C@@H](C)CO)C(=O)Cc2cc(NC(=O)Cc3cn(C)c4ccccc34)ccc2O[C@@H]1CN(C)Cc1ccncc1	-2	-8
C[C@@H]1CN([C@H](C)CO)C(=O)c2cc(NS(C)(=O)=O)ccc2O[C@@H](C)CCCCO[C@H]1CN(C)Cc1ccccc1	0	21
CO[C@@H]1CN(C)C(=O)c2cc(NC(=O)Nc3ccc(C(F)(F)F)cc3)ccc2OC[C@@H](C)NC[C@@H]1C	·	-81*
C[C@@H]1CN([C@@H](C)CO)S(=O)(=O)c2ccc(-c3ccccc3)cc2O[C@H]1CN(C)C(=O)C1CCC1	·	-30
C[C@@H]1CN([C@H](C)CO)C(=O)c2cc(NC(=O)Nc3ccc(F)cc3)ccc2O[C@@H](C)CCCCO[C@H]1CN(C)S(=O)(=O)c1ccccc1	4	-76
O=C(Nc1ccc(-c2ccccc2)cc1)[C@H]1[C@H](CO)[C@H]2Cn3c(cccc3=O)[C@H]2N1CC1CCOCC1	-9	-19
O=C(NCC[C@H]1CC[C@@H](NC(=O)c2ccc3c(c2)OCO3)[C@H](CO)O1)Nc1cc(F)ccc1F	·	-16
C[C@@H]1CCCCO[C@H](CN(C)C(=O)C2CCCCC2)[C@@H](C)CN([C@@H](C)CO)C(=O)c2cc(NC(=O)c3ccccc3)ccc2O1	-8	-85*
COc1ccc(S(=O)(=O)N2CC[C@@H]3[C@H](CO)Nc4ccc(-c5ccc(C#N)cc5)cc4[C@@H]32)cc1	0	-54
COc1ccc(CN(C)C[C@@H]2OCCCC[C@@H](C)Oc3ccc(NC(=O)Nc4ccc(C(F)(F)F)cc4)cc3C(=O)N([C@H](C)CO)C[C@@H]2C)cc1	0	37
C[C@@H]1CCCCO[C@@H](CN(C)Cc2ccncc2)[C@@H](C)CN([C@H](C)CO)C(=O)c2cc(NC(=O)CCCCCC(=O)Nc3ccccc3N)ccc2O1	-3	-37
CNC[C@@H]1Oc2ccc(NS(=O)(=O)c3ccc(F)cc3)cc2CC(=O)N([C@@H](C)CO)C[C@@H]1C	5	11
CCC(=O)N1CC2(CCN(C(=O)Nc3ccc(F)cc3)CC2)c2c([nH]c3cc(OC)ccc23)[C@@H]1CO	-4	-59
O=C(C[C@@H]1CC[C@H]2[C@@H](COC[C@@H](O)CN2C(=O)Nc2ccc(Cl)c(Cl)c2)O1)NCc1ccc(Cl)cc1	-91*	-5
COc1ccc(C#Cc2ccc3c(c2)O[C@@H](CN(C)C(=O)Nc2cccc(OC)c2)[C@@H](C)CN([C@@H](C)CO)S3(=O)=O)cc1	·	-90*
C[C@H](CO)N1C[C@H](C)[C@H](CN(C)Cc2ccccc2)Oc2c(NS(C)(=O)=O)cccc2C1=O	1	-35
C[C@H]1CN([C@@H](C)CO)S(=O)(=O)c2ccc(-c3ccc(F)cc3)cc2O[C@H]1CN(C)S(C)(=O)=O	-5	-2
C[C@@H]1CCCCO[C@@H](CN(C)CC2CC2)[C@@H](C)CN([C@H](C)CO)C(=O)c2cc(NC(=O)CCCCCC(=O)Nc3ccccc3N)ccc2O1	-2	-78
C[C@H]1CN([C@@H](C)CO)C(=O)c2cccc(NC(=O)CCCCCC(=O)Nc3ccccc3N)c2O[C@H]1CN(C)Cc1ccc(C(F)(F)F)cc1	7	-85*
C[C@H](CO)N1C[C@H](C)[C@H](CN(C)Cc2ccc3c(c2)OCO3)OCCCC[C@H](C)Oc2ccc(NS(=O)(=O)c3ccc(F)cc3)cc2C1=O	·	-43
Cc1ccc(S(=O)(=O)Nc2ccc3c(c2)C(=O)N([C@@H](C)CO)C[C@H](C)[C@H](CN(C)Cc2ccc(C(=O)O)cc2)OCCCC[C@H](C)O3)cc1	·	-43
COc1ccc(S(=O)(=O)N2CC[C@H]3[C@H](CO)Nc4ccc(C#Cc5ccccc5OC)cc4[C@H]32)cc1	0	-26
C[C@H](CO)N1C[C@H](C)[C@@H](CN(C)Cc2ccc(Oc3ccccc3)cc2)Oc2c(NC(=O)CCCCCC(=O)Nc3ccccc3N)cccc2C1=O	-1	-90*
C[C@@H]1CCCCO[C@@H](CN(C)Cc2ccc(Cl)c(Cl)c2)[C@@H](C)CN([C@@H](C)CO)C(=O)c2cc(NC(=O)CCC(F)(F)F)ccc2O1	18	-60
SMILES	C diff growth	Pf Dd2 inh
CCc1csc(N2[C@H](C#N)[C@H](c3ccccc3-c3ccc(F)cc3)[C@H]2CO)n1	-1	-93*
CO[C@H]1CN(C)C(=O)c2cc(NS(=O)(=O)c3ccccc3F)ccc2OC[C@H](C)NC[C@H]1C	·	10
C[C@@H]1CN([C@@H](C)CO)C(=O)c2cc(NC(=O)Nc3cccc4ccccc34)ccc2O[C@@H](C)CCCCO[C@@H]1CN(C)C	2	-87*
COc1ccc(S(=O)(=O)Nc2cccc3c2O[C@H](CN(C)Cc2ccc(C(=O)Nc4ccccc4N)cc2)[C@H](C)CN([C@@H](C)CO)C3=O)cc1	2	-86*
C[C@@H]1CN([C@H](C)CO)C(=O)c2cc(NC(=O)Nc3ccc(C(F)(F)F)cc3)ccc2O[C@@H](C)CCCCO[C@@H]1CN(C)C(=O)Nc1cccc2ccccc12	5	-82*
CC(=O)N(C)C[C@@H]1Oc2cc(-c3ccc(C)cc3)ccc2S(=O)(=O)N([C@H](C)CO)C[C@H]1C	-12	-14
Cc1ccc(-c2ccc3c(c2)O[C@H](CN(C)Cc2cccnc2)[C@@H](C)CN([C@H](C)CO)S3(=O)=O)cc1	3	?
COc1ccc2c3c(n(C)c2c1)[C@@H](CO)N(C(=O)C1CCCC1)CC31CCN(Cc2cccc(F)c2)CC1	0	-67
CO[C@H]1CN(C)C(=O)c2cc(NS(C)(=O)=O)ccc2OC[C@@H](C)N(CC2CCCCC2)C[C@@H]1C	·	-25
CC(=O)N(C)C[C@@H]1Oc2cc(C3=CCCCC3)ccc2S(=O)(=O)N([C@H](C)CO)C[C@H]1C	·	-4
COc1cccc(-c2ccc3c(c2)[C@@H]2[C@@H](CCN2Cc2ccccc2OC)[C@@H](CO)N3)c1	-98*	-59
C[C@@H]1CN([C@@H](C)CO)C(=O)c2cc(NS(=O)(=O)c3cccs3)ccc2O[C@H]1CN(C)Cc1ccncc1	-2	14
COc1ccc(C#Cc2ccc([C@H]3[C@@H](CO)N4CCCCN(Cc5ccncc5)C[C@H]34)cc2)cc1	1	-83*
CN1c2ccc(Br)cc2[C@H]2[C@H](CCN2C(=O)Nc2cc(F)ccc2F)[C@H]1CO	56	-5
C[C@@H]1CCCCO[C@@H](CN(C)Cc2ccc(C(F)(F)F)cc2)[C@@H](C)CN([C@@H](C)CO)C(=O)c2cc(NC(=O)Nc3ccc(C(F)(F)F)cc3)ccc2O1	7	-24
CCNC(=O)C[C@@H]1CC[C@H]2[C@@H](COC[C@H](O)CN2C(=O)Nc2ccc(Cl)c(Cl)c2)O1	·	3
CC(C)NC(=O)N(C)C[C@H]1OCCCC[C@@H](C)Oc2ccc(N(C)C)cc2C(=O)N([C@@H](C)CO)C[C@@H]1C	10	-5
Cc1noc(C)c1NC(=O)N(C)C[C@@H]1Oc2ccc(NS(=O)(=O)c3cn(C)cn3)cc2CC(=O)N([C@H](C)CO)C[C@H]1C	4	-83*
CC(=O)N1[C@@H]2c3cccc(=O)n3C[C@@H]2[C@@H](CO)[C@@H]1C(=O)N1CCc2ccccc2C1	1	13
COc1ccc2c3c(n(C)c2c1)[C@@H](CO)N(C(=O)C1CCCC1)CC31CCN(C(=O)Nc2cccc(F)c2)CC1	0	-91*
C[C@@H]1CN([C@H](C)CO)C(=O)c2cc(NC(=O)Nc3ccccc3)ccc2O[C@@H](C)CCCCO[C@H]1CN(C)Cc1ccc2c(c1)OCO2	26	-82*
